PubChem BioAssay (NCI)
Compounds without any hit were thinned out: in the full panel of roughly 79,000, 15% have a hit. Active and inactive are the calls of the source. Cut-off read from the data, not from the text of the source: active = growth inhibition above about 70%; inactive = the rest.

What was measured:
[1] = NCI Yeast Anticancer Drug Screen. Data for the rad52 strain (AID 147);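 note: 0% = growth of vehicle-treated control cultures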; conditions: S. cerevisiae rad52 mutant growth inhibition, hits give high values
How it was run: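 Growth of repair-deficient yeast cells was compared between compound-treated and vehicle-treated cultures to give percent inhibition.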

[2] = NCI Yeast Anticancer Drug Screen. Data for the wt1 strain (AID 149);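 note: 0% = growth of vehicle-treated wt1 cultures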; conditions: S. cerevisiae wt1 strain (SPY 50644) growth inhibition, hits give high values
How it was run: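 Vehicle-normalised growth inhibition; strain wt1; compound exposure.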

[3] = NCI Yeast Anticancer Drug Screen. Data for the rad50EPP+ strain (AID 151);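 note: 0% = growth of vehicle-treated control cultures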; conditions: S. cerevisiae rad50 mutant strain, hits give high values
How it was run: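 Measured: growth inhibition of rad50EPP+ yeast. Reference: vehicle-treated controls. Screen uses strains with defined genetic alterations in DNA damage repair or cell cycle control.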

[4] = NCI Yeast Anticancer Drug Screen. Data for the mgt1 strain (AID 153); conditions: S. cerevisiae mgt1 mutant growth inhibition, hits give high values
How it was run: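 Compounds were applied to mgt1 mutant yeast, and growth was then compared against vehicle-treated control cultures to give percent inhibition.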

[5] = NCI Yeast Anticancer Drug Screen. Data for the rad50 strain (AID 155);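 note: 0% = growth of vehicle-only cultures of the same strain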; conditions: S. cerevisiae rad50 strain growth inhibition, hits give high values
How it was run: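 A DNA repair-deficient yeast mutant serves as the test organism; compound-induced growth inhibition is calculated against vehicle-treated cells.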

[6] = NCI Yeast Anticancer Drug Screen. Data for the mec2-1 strain (AID 157); conditions: S. cerevisiae mec2-1 strain, hits give high values
How it was run: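 Compounds were applied to mec2-1 yeast cells. Their growth was then compared with that of vehicle-treated cultures to give growth inhibition.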

[7] = NCI Yeast Anticancer Drug Screen. Data for the rad14 strain (AID 159);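 note: 0% = growth of vehicle-treated control cultures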; conditions: S. cerevisiae rad14 strain growth inhibition, hits give high values
How it was run: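 Vehicle-treated cultures served as the baseline for growth inhibition of a DNA repair-mutant yeast strain exposed to each compound.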

[8] = NCI Yeast Anticancer Drug Screen. Data for the sgs1 mgt1 strain (AID 161);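 note: 0% = growth of cultures given vehicle only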; conditions: S. cerevisiae sgs1 mgt1 strain, hits give high values
How it was run: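 Compounds are added to genetically altered yeast, and growth is compared with cultures given vehicle alone to give percent inhibition.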

[9] = NCI Yeast Anticancer Drug Screen. Data for the CLN2oe strain (AID 163);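 note: 0% = growth of vehicle-only control cultures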; conditions: S. cerevisiae CLN2oe strain, hits give high values
How it was run: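 Cells of an engineered yeast line with disturbed cell-cycle regulation are treated with compound. Inhibition of growth is then calculated relative to the vehicle-treated reference.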

[10] = NCI Yeast Anticancer Drug Screen. Data for the cln2 rad14 strain (AID 165);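 note: 0% = growth equal to vehicle treated cultures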; conditions: S. cerevisiae cln2 rad14 strain, hits give high values
How it was run: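 Strain: cln2 rad14 yeast, altered in cell cycle control and DNA damage repair. Read-out: growth inhibition vs vehicle.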

[11] = NCI Yeast Anticancer Drug Screen. Data for the bub3 strain (AID 167); conditions: S. cerevisiae bub3 mutant strain, hits give high values
How it was run: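 Inhibition values come from growth of compound-treated mutant yeast normalised to vehicle-treated controls.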

[12] = NCI Yeast Anticancer Drug Screen. Data for the mlh1 strain (AID 171);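 note: 0% = growth of vehicle-treated control cultures of the same strain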; conditions: S. cerevisiae mlh1 strain growth inhibition, hits give high values
How it was run: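 Test agents were incubated with yeast bearing a defined DNA damage repair or cell cycle control alteration; values are growth inhibition normalised to vehicle-treated cultures.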

[13] = NCI Yeast Anticancer Drug Screen. Data for the sgs1 strain (AID 173);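 note: 0% = growth of vehicle-only control cultures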; conditions: S. cerevisiae sgs1 mutant, hits give high values
How it was run: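 Strain with an altered DNA repair or cell cycle pathway exposed to compound. Growth then measured. Value = inhibition versus vehicle control.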

[14] = NCI Yeast Anticancer Drug Screen. Data for the mlh1 rad18 strain (AID 175); conditions: S. cerevisiae mlh1 rad18 strain growth inhibition, hits give high values
How it was run: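 A repair-deficient yeast strain is exposed to test compound, and growth is scored relative to vehicle-treated controls.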

[15] = NCI Yeast Anticancer Drug Screen. Data for the rad18 strain (AID 177); conditions: S. cerevisiae rad18 mutant growth inhibition, hits give high values
How it was run: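 DNA-repair-defective yeast; compound treatment; growth inhibition scored against vehicle.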

[16] = at 5.0 µM (retest, dose inferred, filed as 0.5)
[17] = at 50.0 µM (retest, dose inferred, filed as 5.0)

Measured: growth inhibition

O=S(=O)(CCCl)c1ccccc1Cl
inactive: [1]; at 1.2 µM -5% | [1]; at 3.7 µM 1% | [1]; at 11.0 µM 42% | [2]; at 1.2 µM 3% | [2]; at 3.7 µM 23% | [2]; at 11.0 µM 33% | [3]; at 1.2 µM -7% | [3]; at 3.7 µM 15% | [3]; at 11.0 µM 43% | [4]; at 1.2 µM 1% | [4]; at 3.7 µM 1% | [4]; at 11.0 µM 41% | [5]; at 1.2 µM -8% | [5]; at 3.7 µM -12% | [5]; [16] -119% | [5]; at 11.0 µM 65% | [6]; at 1.2 µM 2% | [6]; at 3.7 µM 8% | [6]; [16] -36% | [6]; at 11.0 µM 19% | [7]; at 1.2 µM -2% | [7]; at 3.7 µM 11% | [7]; at 11.0 µM 45% | [8]; [16] -42% | [9]; at 1.2 µM -5% | [9]; at 3.7 µM -2% | [9]; at 11.0 µM 3% | [9]; at 33.0 µM 68% | [10]; [16] -42% | [10]; [17] 25% | [11]; at 1.2 µM -1% | [11]; at 3.7 µM 6% | [11]; [16] -59% | [11]; at 11.0 µM 38% | [12]; at 1.2 µM -10% | [12]; at 3.7 µM -1% | [12]; at 11.0 µM 27% | [13]; at 1.2 µM -5% | [13]; at 3.7 µM 0% | [13]; at 11.0 µM 64% | [14]; [16] -115% | [15]; at 1.2 µM -1% | [15]; at 3.7 µM 13%
active: [1]; at 33.0 µM 93% | [1]; at 100.0 µM 99% | [2]; at 33.0 µM 94% | [2]; at 100.0 µM 98% | [3]; at 33.0 µM 79% | [3]; at 100.0 µM 84% | [4]; at 33.0 µM 96% | [4]; at 100.0 µM 98% | [5]; at 33.0 µM 94% | [5]; [17] 79% | [5]; at 50.0 µM 94.2% | [5]; at 100.0 µM 98% | [6]; at 33.0 µM 83% | [6]; [17] 79% | [6]; at 50.0 µM 91.8% | [6]; at 100.0 µM 98% | [7]; at 33.0 µM 91% | [7]; at 100.0 µM 99% | [8]; [17] 87% | [8]; at 50.0 µM 90.8% | [9]; at 100.0 µM 97% | [10]; at 50.0 µM 84.3% | [11]; at 33.0 µM 94% | [11]; [17] 80% | [11]; at 50.0 µM 90.7% | [11]; at 100.0 µM 98% | [12]; at 33.0 µM 90% | [12]; at 100.0 µM 97% | [13]; at 33.0 µM 95% | [13]; at 100.0 µM 99% | [14]; [17] 81% | [14]; at 50.0 µM 90.2% | [15]; at 11.0 µM 83% | [15]; at 33.0 µM 96% | [15]; at 100.0 µM 98%

COc1ccc(O)c(/C=N\Nc2ccccc2)c1
inactive: [1]; at 1.2 µM -10% | [1]; at 3.7 µM -11% | [1]; at 11.0 µM -3% | [1]; at 33.0 µM 54% | [1]; at 100.0 µM 55% | [2]; at 1.2 µM -1% | [2]; at 3.7 µM 5% | [2]; at 11.0 µM 11% | [2]; at 33.0 µM 12% | [2]; at 100.0 µM 33% | [3]; at 1.2 µM -8% | [3]; at 3.7 µM -18% | [3]; at 11.0 µM 13% | [3]; at 33.0 µM 50% | [4]; at 1.2 µM -6% | [4]; at 3.7 µM -7% | [4]; at 11.0 µM -6% | [4]; at 33.0 µM -6% | [4]; at 100.0 µM 36% | [5]; at 1.2 µM -14% | [5]; at 3.7 µM -9% | [5]; [16] -124% | [5]; at 11.0 µM -4% | [5]; at 33.0 µM 25% | [6]; at 1.2 µM -6% | [6]; at 3.7 µM -5%
active: [3]; at 100.0 µM 70% | [5]; [17] 71% | [5]; at 50.0 µM 99.4% | [5]; at 100.0 µM 73%
